Giardia kill = Giardia lamblia killing; Giardia lamblia trophozoite viability; activity change, % at 7.66 µM, hits read low; 340,000 tested, 0.15% active; AID 540267; in the data active = activity change below about -80%; inconclusive = between about -30% and that limit;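 also: parasites exposed to compound for two days anaerobically before the ATP read; % is scaled to controls: 0 for no effect and ±100 for the full control effect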
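Giardia trophozoites, 100 cells per well, were exposed to compounds for 48 hrs at 37 deg C under anaerobic conditions; viability was then read as ATP content by bioluminescence after 15-30 min at room temperature.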
RORgamma inh = blocks mouse ROR gamma transcriptional activity; AID 2551; P51450; Drosophila S2 Gal4-RORgamma UAS-luciferase reporter, 20 h; 310,000 tested, 5.4% active; Potency, µM (top dose mostly 53.6 µM), without a hit: top-dose activity change, negative = inhibition, usual class: inhibitors; also: potency is read from the fitted curve at half-maximal effect; % is scaled to controls: 0 for no effect and ±100 for the full control effect; nearly all actives have a fitted effect of over 60% in size
Target sequence (P51450 whole entry, looked up, the tested form may be a part): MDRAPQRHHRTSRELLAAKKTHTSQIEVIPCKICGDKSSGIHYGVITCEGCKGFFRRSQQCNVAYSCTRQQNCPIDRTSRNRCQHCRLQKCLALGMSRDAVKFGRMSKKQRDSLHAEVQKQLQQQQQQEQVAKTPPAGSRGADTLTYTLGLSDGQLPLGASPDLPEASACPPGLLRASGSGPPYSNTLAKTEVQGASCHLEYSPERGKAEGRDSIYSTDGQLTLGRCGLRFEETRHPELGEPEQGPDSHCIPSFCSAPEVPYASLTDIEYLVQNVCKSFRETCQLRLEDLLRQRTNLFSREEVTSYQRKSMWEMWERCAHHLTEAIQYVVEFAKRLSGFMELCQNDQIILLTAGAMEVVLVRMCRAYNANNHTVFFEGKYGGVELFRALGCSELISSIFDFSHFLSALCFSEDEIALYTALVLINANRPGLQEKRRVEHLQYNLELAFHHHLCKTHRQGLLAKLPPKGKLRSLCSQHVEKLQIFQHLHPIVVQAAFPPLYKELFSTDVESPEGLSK
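Read-out: Photinus luciferase luminescence; inhibitors lower reporter signal. Insect Schneider cells with Gal4-ROR gamma fusion under metallothionein promoter, UAS reporter; 700 uM final copper sulfate induction, 20 hr, ambient temperature.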
MCF10A rerep = DNA re-replication induction in MCF 10a cells; MCF 10A DNA re-replication, Hoechst nuclear intensity, 48 h; 350,000 tested, 2.9% active; Potency, µM (series often up to 46.1 µM), without a hit: at the highest dose activity, positive = re-replication, hits mostly activators; also: potency is read from the fitted curve at half-maximal effect; % of control where 0% means no effect; nearly all actives have a fitted effect of over 50% in size
Chronic BCR inh = chronic active BCR signaling inhibition. ABC-DLBCL IkBa-CBG/CBR reporter, luminescence ratio, 4 h. Potency, µM (series often up to 46.1 µM), inactives show top-dose activity change, negative = inhibition, usual class: inhibitors. 340,000 tested, 0.05% active; active = well fitted inhibition curve with a large enough effect in the signal ratio, with a control signal flat, not every such curve was filed as active; inconclusive = small, poorly fitted or top-dose-only effect, or effect the other way, or a change in a side signal; the % refers to the signal ratio;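 also: potency is read from the fitted curve at half-maximal effect; plate controls were basal doxycycline-induced cells for no effect and cells given 10 µM MG132 for full effect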
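Cell line TMD8 (human ABC DLBCL), stably expressing tet-inducible CBG68-IkBa fusion and CBR; IMDM/0.5% FBS; cpd up to 46 uM; dox induction, 4 h, 37C/5% CO2; dual luminescence; green/red ratio; MG132 control.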
Gal4-VP16 FLuc = Gal4-VP16 reporter inhibition counter-screen | 310,000 tested, 3.5% active | Potency, µM (top dose mostly 53.6 µM), for inactives: at the top dose activity, negative = inhibition, most hits filed as inhibitors | Drosophila S2 Gal4-VP16 UAS-luciferase, luminescence, 20 h | AID 2546;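 also: Gal4-VP16 expression switched on by copper sulfate through the metallothionein promoter; potency is read from the fitted curve at half-maximal effect; % is scaled to controls: 0 for no effect and ±100 for the full control effect; nearly all actives have a fitted effect of over 50% in size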
SW480 rerep = inducers of DNA re-replication in SW480 colon cancer cells | SW480 DNA re-replication, Hoechst DNA content imaging, 48 h | Potency, µM (highest dose often 46.1 µM), inactives show top-dose re-replication activation, actives largely listed as activators | 340,000 tested, 1.8% active; also: potency is read from the fitted curve at half-maximal effect; % of control where 0% means no effect; nearly all actives have a fitted effect of over 55% in size
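DNA re-replication was detected as more nuclei of elevated Hoechst intensity after 48 hr exposure to compound (23 nL pinned per well of 250 cells).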
Active calls of the source: *; u = inconclusive; x = not tested or not shown; [ ] = remark or other dose. Hits are enriched below; roughly 8.3% of the tested compounds scored in any of these assays. Unless noted, calls follow the shape of the dose curve; as a rule, active = well fitted curve in the direction sought with a large enough effect; inconclusive = small, poorly fitted or top-dose-only effect, or another doubt; inactive = no such curve, though single readings can be large; an effect the other way counts as inactive or inconclusive.

SMILES	Giardia kill	RORgamma inh	MCF10A rerep	Chronic BCR inh	Gal4-VP16 FLuc	SW480 rerep
CCOC(=O)c1c(NC(=S)NC(=O)c2cnn(CC)c2)sc2c1CCC(C)C2 (centres undefined)	10.1	11.2µM*	u	1.2%	-5.6%	1.3%
CCN1CCc2c(sc(NC(=O)c3ccc(S(=O)(=O)N(CC)c4ccccc4)cc3)c2C(N)=O)C1	-12.5	-40.4%	11.6µM*	-1.3%	u	u
Cc1cc(C)c(OCC(=O)NCC(C)(C)N2CCOCC2)c(C)c1	-16.0	x	u	-6.3%	x	-58.0%
O=C(O)CSC(C(=O)Nc1ccc(Br)cc1)c1ccccc1 (centres undefined)	-9.1	1.0%	-1.2%	u	2.4%[10 µM]	9.3%
CCCn1c(/C=C/c2ccco2)nc2ccccc21	-9.5	-37.9%	u	-5.4%	u	8.4%
O=C(c1cc(-c2ccc(Br)cc2)on1)N1CCOCC1	-15.8	10µM*	1.1%	u	u	0.5%
CNC(=S)N1CCn2cccc2C1c1ccc(F)cc1 (centres undefined)	-17.2	u	6.3%	-0.3%	-9.3%	-0.1%
CCCN1CNC(=S)N(c2ccccc2C)C1	3.0	11.2µM*	-13.1%	u	u	1.8%
C=CCC(CC(O)COCCC)C(=O)NNC(=S)Nc1ccccc1 (centres undefined)	u	0.282µM*	4.3%	u	0.794µM*	-1.6%
N=C(N)S/C=C\C(=O)O	x	31.6µM*	x	x	31.6µM*	x
CC1(C)Cc2nc3nc(SCC(=O)Nc4ccccc4)nc(N)c3cc2CO1	9.1	13.4%	-40.9%	-0.5%	-14.8%	-55.9%
Oc1ccc(/C=N/NC(=S)Nc2cccnc2)c(O)c1O	10.4	-35.5%	-14.0%	8.6%	-10.6%	2.1%
CCOC(=O)Cc1nnc(NC(=O)CSc2nncn2C)s1	-1.4	-6.7%	6.51µM*	-3.9%	8.0%	u
Cn1c(COc2ccc(Br)cc2)nnc1SC1CCc2ccccc2C1=O (centres undefined)	-2.8	22.4µM*	u	1.5%	u	x
CCOC(=O)c1sc(NC(C)=O)nc1C	-1.4	43.7%	19.9%	-6.5%	-1.6%	-2.1%
CC1CC(C)(C)NC(=S)N1CC(=O)NCc1ccc(Cl)cc1 (centres undefined)	2.6	11.2µM*	-2.2%	u	u	8.0%
O=S(=O)(NCc1ccccc1Cl)c1ccc(-n2cccn2)cc1	6.8	u	4.5%	0.6%	-4.4%	-4.0%
NC(=S)Nc1cccc2cc3ccccc3cc12	14.1	12.6µM*	u	1.3%	-82.5%	11.6µM*
Cc1ccc(S(=O)(=O)C(CNC(=O)COc2ccc(Cl)cc2)c2ccco2)cc1 (centres undefined)	x	x	x	-1.8%	x	x
CCCN1CCN(C(=O)c2ccc(CS(=O)c3ccc(F)cc3)o2)CC1 (centres undefined)	3.0	-14.3%	-1.3%	1.0%	0.4%	23.2%
Cc1nc(C(=O)Nc2ccccc2)sc1C1(C)CC(c2cccnc2)=NO1 (centres undefined)	17.0	44.8%	-1.3%	0.0%	-1.1%	0.6%
COc1ccc(OC)c(/C=N/NC(=O)CCCC(=O)Nc2cccc(Br)c2)c1	2.3	16.5%	17.6%	u	-6.6%	-3.1%
Nc1ncc2c(n1)CCN(c1ccc([N+](=O)[O-])cc1)C2	-12.6	19.2%	1.8%	-4.5%	-3.8%	u
Cn1cccc1/C=C1\SC(=Nc2ccc(O)cc2)NC1=O	-0.6	2.2%	0.581µM*	u	7.3%	0.461µM*
CC(C)(C)Cc1nnc(NC(=O)CSc2ccccc2)s1	16.9	-36.2%	1.4%	u	-21.1%	u
SMILES	Giardia kill	RORgamma inh	MCF10A rerep	Chronic BCR inh	Gal4-VP16 FLuc	SW480 rerep
O=C(CCN1CCCC1)Nc1ccccc1	-12.2	-2.0%	0.3%	2.0%	u	-1.4%
CCOC(=O)c1nn(-c2ccc(F)cc2)c(=O)cc1OCC(=O)N1CCN(c2ccccc2)CC1	0.5	x	4.8%	-7.2%	x	-1.9%
Cc1ccc(C(=O)NC(=S)Nc2cc(C(F)(F)F)ccc2Cl)cc1	-15.0	10µM*	9.2µM*	10.9%	-16.7%	u
COc1ccc(OC)c(NC(=O)c2c(NCc3cccs3)sc3c2CCCCC3)c1	x	x	x	-4.2%	x	x
CCOc1ccccc1N1CCN(C(=O)c2ccccc2)CC1	0.7	-6.8%	-1.3%	-1.4%	5.1%	-8.1%
O=c1c2ccccc2c(C=NCc2ccccn2)c(O)n1-c1ccccc1Cl	-19.9	11.2µM*	17.8%	3.3%	u	-0.8%
O=C(/C=C/c1cccs1)Nc1nc(-c2ccccc2)cs1	-19.5	u	94.8%	u	-0.3%	14.2%
CC(C)CCOc1cccc(OCC(=O)Nc2ccncc2)c1	5.0	u	u	-3.5%	8.91µM*	0.5%
CCC(=O)NC(=S)Nc1ccc(OC)cc1OC	-10.8	11.2µM*	-0.6%	u	u	-2.7%
CNC(=S)N/N=C(\C)c1ccc(-n2ccnc2)cc1	-0.8	8.91µM*	8.3%	u	u	-35.6%
Cc1cc(C)nc(NN2C(=O)/C(=C/c3ccc(O)cc3)SC2=S)n1	-21.0	-1.3%	5.2%	7.3%	-9.1%	-0.2%
Cc1cccc(C)c1NC(=S)N(CCN1CCCCCC1)Cc1ccco1	22.3	12.6µM*	3.2%	u	14.6%[10 µM]	-0.7%
O=[N+]([O-])c1cccnc1Sc1ccccc1Cl	3.2	x	4.3%	x	x	-37.4%
CC(Oc1ccc(Cl)cc1Cl)C(=O)NC(=S)N1CCc2ccccc21 (centres undefined)	-2.0	0.708µM*	32.7%	-10.3%	0.891µM*	2.1%
O=c1[nH]n(-c2ccc(F)cc2)c2ncccc12	14.6	18.5%	0.2%	12.1%	-3.4%	-5.0%
